# Results from PubChem BioAssay AID1159580 (chemical genetic matrix, 2015).
# Screen size: about 5,500 compounds; about 2,000 (36%) were called active. About 18% were inconclusive and are not listed. The list shows a part of the results. Unmarked numbers belong to inactive results. Rule as the data show it: active = normalized growth mostly below about 0.91 (no sharp cut-off); inconclusive = no clear call, values can overlap the other calls; inactive = mostly above about 0.92.
# Assay: chemical genetic growth profiling, strain panel (AID 1159580);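 also: tested at 20 µM; growth read once vehicle control cultures reached saturation at 30 °C; 1 = growth at the plate median or of vehicle wells; lower values mean less growth of the strain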
# Settings: growth OD
compound,measurement,setting,value
COP(=S)(OC)Oc1ccc(SC)c(C)c1,normalized growth,"S. cerevisiae deletion strains, locus YJR075W, strain HOC1, stronger effect = lower value",1.01
same,normalized growth,"S. cerevisiae deletion strains, locus YKL009W, strain mrt4, stronger effect = lower value",0.942
same,normalized growth,"S. cerevisiae deletion strains, locus YKL068W, stronger effect = lower value",0.996
same,normalized growth,"S. cerevisiae deletion strains, locus YKL085W, strain MDH1 (second series), stronger effect = lower value",0.999
same,normalized growth,"S. cerevisiae deletion strains, locus YKL085W, strain MDH1, stronger effect = lower value",0.999
same,normalized growth,"S. cerevisiae deletion strains, locus YKL160W, strain elf1, stronger effect = lower value",0.999
same,normalized growth,"S. cerevisiae deletion strains, locus YKL190W, strain CNB1, stronger effect = lower value",1
same,normalized growth,"S. cerevisiae deletion strains, locus YKR001C, strain vps1, stronger effect = lower value",0.986
same,normalized growth,"S. cerevisiae deletion strains, locus YKR026C, strain gcn3, stronger effect = lower value",1.01
same,normalized growth,"S. cerevisiae deletion strains, locus YKR091W, strain srl3, stronger effect = lower value",0.995
same,normalized growth,"S. cerevisiae deletion strains, locus YLL001W, strain dnm1, stronger effect = lower value",0.986
same,normalized growth,"S. cerevisiae deletion strains, locus YLL026W, stronger effect = lower value",0.972
same,normalized growth,"S. cerevisiae deletion strains, locus YLL041C, strain sdh2, stronger effect = lower value",1
same,normalized growth,"S. cerevisiae deletion strains, locus YLR027C, strain aat2, stronger effect = lower value",0.988
same,normalized growth,"S. cerevisiae deletion strains, locus YLR039C, strain RIC1, stronger effect = lower value",1.02
same,normalized growth,"S. cerevisiae deletion strains, locus YLR058C, strain SHM2, stronger effect = lower value",1.01
same,normalized growth,"S. cerevisiae deletion strains, locus YLR102C, strain apc9, stronger effect = lower value",0.985
same,normalized growth,"S. cerevisiae deletion strains, locus YLR221C, strain rsa3, stronger effect = lower value",0.92
same,normalized growth,"S. cerevisiae deletion strains, locus YLR258W, strain gsy2, stronger effect = lower value",0.979
same,normalized growth,"S. cerevisiae deletion strains, locus YLR262C, strain YPT6 (second series), stronger effect = lower value",0.949
same,normalized growth,"S. cerevisiae deletion strains, locus YLR262C, strain YPT6, stronger effect = lower value",1.01
same,normalized growth,"S. cerevisiae deletion strains, locus YLR268W, strain sec22, stronger effect = lower value",0.996
same,normalized growth,"S. cerevisiae deletion strains, locus YLR320W, strain mms22, stronger effect = lower value",0.857 (active)
same,normalized growth,"S. cerevisiae deletion strains, locus YLR330W, strain CHS5, stronger effect = lower value",1.01
same,normalized growth,"S. cerevisiae deletion strains, locus YLR342W, strain FKS1 (second series), stronger effect = lower value",0.985
same,normalized growth,"S. cerevisiae deletion strains, locus YLR342W, strain FKS1, stronger effect = lower value",0.997
same,normalized growth,"S. cerevisiae deletion strains, locus YLR357W, strain rsc2, stronger effect = lower value",1.1
same,normalized growth,"S. cerevisiae deletion strains, locus YLR370C, strain arc18, stronger effect = lower value",1.06
same,normalized growth,"S. cerevisiae deletion strains, locus YLR371W, strain rom2, stronger effect = lower value",0.989
same,normalized growth,"S. cerevisiae deletion strains, locus YLR384C, strain iki3, stronger effect = lower value",1.02
same,normalized growth,"S. cerevisiae deletion strains, locus YLR418C, strain cdc73, stronger effect = lower value",0.984
same,normalized growth,"S. cerevisiae deletion strains, locus YML016C, strain PPZ1, stronger effect = lower value",1.02
same,normalized growth,"S. cerevisiae deletion strains, locus YML032C, strain rad52, stronger effect = lower value",0.979
same,normalized growth,"S. cerevisiae deletion strains, locus YML120C, strain ndi1, stronger effect = lower value",0.997
same,normalized growth,"S. cerevisiae deletion strains, locus YML124C, strain tub3, stronger effect = lower value",0.985
same,normalized growth,"S. cerevisiae deletion strains, locus YMR058W, strain fet3, stronger effect = lower value",0.987
same,normalized growth,"S. cerevisiae deletion strains, locus YMR078C, strain ctf18, stronger effect = lower value",0.975
same,normalized growth,"S. cerevisiae deletion strains, locus YMR125W, strain sto1, stronger effect = lower value",1.05
same,normalized growth,"S. cerevisiae deletion strains, locus YMR129W, stronger effect = lower value",1.01
same,normalized growth,"S. cerevisiae deletion strains, locus YMR205C, strain PFK2, stronger effect = lower value",0.947
same,normalized growth,"S. cerevisiae deletion strains, locus YMR223W, strain ubp8, stronger effect = lower value",0.982
same,normalized growth,"S. cerevisiae deletion strains, locus YMR231W, strain pep5, stronger effect = lower value",1
same,normalized growth,"S. cerevisiae deletion strains, locus YMR263W, strain SAP30, stronger effect = lower value",1.01
same,normalized growth,"S. cerevisiae deletion strains, locus YMR307W, strain GAS1, stronger effect = lower value",0.908
same,normalized growth,"S. cerevisiae deletion strains, locus YNL067W, strain RPL9B, stronger effect = lower value",1.01
same,normalized growth,"S. cerevisiae deletion strains, locus YNL071W, strain lat1, stronger effect = lower value",0.879 (active)
same,normalized growth,"S. cerevisiae deletion strains, locus YNL128W, strain TEP1, stronger effect = lower value",1.02
same,normalized growth,"S. cerevisiae deletion strains, locus YNL153C, strain GIM3, stronger effect = lower value",1.02
same,normalized growth,"S. cerevisiae deletion strains, locus YNL209W, strain ssb2, stronger effect = lower value",1.01
same,normalized growth,"S. cerevisiae deletion strains, locus YNL233W, strain BNI4, stronger effect = lower value",0.998
same,normalized growth,"S. cerevisiae deletion strains, locus YNL248C, strain rpa49, stronger effect = lower value",0.967
same,normalized growth,"S. cerevisiae deletion strains, locus YNL250W, strain rad50, stronger effect = lower value",0.987
same,normalized growth,"S. cerevisiae deletion strains, locus YNL271C, strain bni1, stronger effect = lower value",0.989
same,normalized growth,"S. cerevisiae deletion strains, locus YNL298W, strain CLA4, stronger effect = lower value",0.981
same,normalized growth,"S. cerevisiae deletion strains, locus YNL307C, strain MCK1, stronger effect = lower value",0.979
same,normalized growth,"S. cerevisiae deletion strains, locus YNL322C, strain KRE1 (second series), stronger effect = lower value",1.01
same,normalized growth,"S. cerevisiae deletion strains, locus YNL322C, strain KRE1, stronger effect = lower value",1.02
same,normalized growth,"S. cerevisiae deletion strains, locus YNR049C, strain mso1, stronger effect = lower value",1
same,normalized growth,"S. cerevisiae deletion strains, locus YNR052C, strain pop2, stronger effect = lower value",0.984
same,normalized growth,"S. cerevisiae deletion strains, locus YOL006C, strain TOP1, stronger effect = lower value",1.01
same,normalized growth,"S. cerevisiae deletion strains, locus YOL012C, strain htz1",1.06
same,normalized growth,"S. cerevisiae deletion strains, locus YOL147C, strain pex11, stronger effect = lower value",0.985
same,normalized growth,"S. cerevisiae deletion strains, locus YOR001W, strain rrp6, stronger effect = lower value",0.99
same,normalized growth,"S. cerevisiae deletion strains, locus YOR061W, strain CKA2, stronger effect = lower value",1.01
same,normalized growth,"S. cerevisiae deletion strains, locus YOR069W, strain VPS5, stronger effect = lower value",1.01
same,normalized growth,"S. cerevisiae deletion strains, locus YOR070C, strain gyp1, stronger effect = lower value",0.978
same,normalized growth,"S. cerevisiae deletion strains, locus YOR080W, strain dia2, stronger effect = lower value",1.03
same,normalized growth,"S. cerevisiae deletion strains, locus YOR083W, strain WHI5, stronger effect = lower value",0.951
same,normalized growth,"S. cerevisiae deletion strains, locus YOR106W, strain vam3, stronger effect = lower value",0.968
same,normalized growth,"S. cerevisiae deletion strains, locus YOR136W, strain idh2, stronger effect = lower value",0.985
same,normalized growth,"S. cerevisiae deletion strains, locus YOR144C, strain elg1, stronger effect = lower value",0.992
same,normalized growth,"S. cerevisiae deletion strains, locus YOR184W, strain ser1, stronger effect = lower value",0.958
same,normalized growth,"S. cerevisiae deletion strains, locus YOR265W, strain rbl2, stronger effect = lower value",1.01
same,normalized growth,"S. cerevisiae deletion strains, locus YOR270C, strain vph1, stronger effect = lower value",0.791
same,normalized growth,"S. cerevisiae deletion strains, locus YOR290C, strain snf2, stronger effect = lower value",0.994
same,normalized growth,"S. cerevisiae deletion strains, locus YOR316C, strain cot1, stronger effect = lower value",0.992
same,normalized growth,"S. cerevisiae deletion strains, locus YPL051W, strain arl3, stronger effect = lower value",0.96
same,normalized growth,"S. cerevisiae deletion strains, locus YPL055C, strain LGE1, stronger effect = lower value",1.01
same,normalized growth,"S. cerevisiae deletion strains, locus YPL078C, strain atp4, stronger effect = lower value",0.988
same,normalized growth,"S. cerevisiae deletion strains, locus YPL106C, strain sse1, stronger effect = lower value",1.08
same,normalized growth,"S. cerevisiae deletion strains, locus YPL240C, strain hsp82, stronger effect = lower value",1.03
same,normalized growth,"S. cerevisiae deletion strains, locus YPL241C, strain CIN2, stronger effect = lower value",1.01
same,normalized growth,"S. cerevisiae deletion strains, locus YPR119W, strain clb2, stronger effect = lower value",0.981
same,normalized growth,"S. cerevisiae deletion strains, locus YPR141C, strain kar3, stronger effect = lower value",0.988
same,normalized growth,"S. cerevisiae deletion strains, locus YPR163C, strain tif3, stronger effect = lower value",0.98
same,normalized growth,"S. cerevisiae deletion strains, locus YPR167C, strain met16, stronger effect = lower value",0.983
same,normalized growth,"S. cerevisiae deletion strains, strain wtn01, stronger effect = lower value",0.989
same,normalized growth,"S. cerevisiae strains, strain wild type, stronger effect = lower value",1.01
